# Data published in PMC11006913.
# Assays:
# Experiment in all cases: PBM; 200 nM protein, PBS
# Settings in all cases: dsDNA, one strand shown
# HOXC9 [1] = biological target: HOXC9 (Homo sapiens, UniProt P31274 178-260, K195R)
# HOXC9 [2] = biological target: HOXC9 (Homo sapiens, UniProt P31274 178-260)
# HOXC9 [3] = biological target: HOXC9 (Homo sapiens, UniProt P31274 178-260, R193K)
# MSX2 [4] = biological target: MSX2 (Homo sapiens, UniProt P35548 130-214, R199I)
# MSX2 [5] = biological target: MSX2 (Homo sapiens, UniProt P35548 130-214)
# HOXC9 [6] = biological target: HOXC9 (Homo sapiens, UniProt P31274 178-260, R222W)
# MSX2 [7] = biological target: MSX2 (Homo sapiens, UniProt P35548 130-214, F161Y)
# HOXD13 [8] = biological target: HOXD13 (Homo sapiens, UniProt P35453 263-343, T313R)
# HOXD13 [9] = biological target: HOXD13 (Homo sapiens, UniProt P35453 263-343)
# HOXD13 [10] = biological target: HOXD13 (Homo sapiens, UniProt P35453 263-343, T313A)
# HOXB9 = HOXB9 (Homo sapiens, UniProt P17482 171-250, R186Q)
# HOXB6 [11] = biological target: HOXB6 (Homo sapiens, UniProt P17509 132-218, K202E)
# HOXB6 [12] = biological target: HOXB6 (Homo sapiens, UniProt P17509 132-218)
# ALX1 [13] = biological target: ALX1 (Homo sapiens, UniProt Q15699 118-204, L144V)
# ALX1 [14] = biological target: ALX1 (Homo sapiens, UniProt Q15699 118-204, L144R)
# ALX1 [15] = biological target: ALX1 (Homo sapiens, UniProt Q15699 118-204)
# HOXA2 [16] = biological target: HOXA2 (Homo sapiens, UniProt O43364 129-215, R185T)
# HOXA2 [17] = biological target: HOXA2 (Homo sapiens, UniProt O43364 129-215, R185K)
# PROP1 [18] = biological target: PROP1 (Homo sapiens, UniProt O75360 56-141)
# PROP1 [19] = biological target: PROP1 (Homo sapiens, UniProt O75360 56-141, R99H)
# PROP1 [20] = biological target: PROP1 (Homo sapiens, UniProt O75360 56-141, F88S)
# HOXA2 [21] = biological target: HOXA2 (Homo sapiens, UniProt O43364 129-215, Y150S)
# HOXA2 [22] = biological target: HOXA2 (Homo sapiens, UniProt O43364 129-215)
# Sequence of HOXA2 (Homo sapiens, UniProt O43364 129-215) (O43364 129-215): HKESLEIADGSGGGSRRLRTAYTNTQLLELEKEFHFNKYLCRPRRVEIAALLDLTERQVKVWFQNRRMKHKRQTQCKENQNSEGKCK
# Sequence of HOXD13 (Homo sapiens, UniProt P35453 263-343) (P35453 263-343): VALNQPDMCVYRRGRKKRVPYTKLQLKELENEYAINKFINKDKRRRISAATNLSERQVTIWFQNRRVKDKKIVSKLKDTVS
# Sequence of HOXC9 (Homo sapiens, UniProt P31274 178-260, R193K) (P31274 178-260 R193K): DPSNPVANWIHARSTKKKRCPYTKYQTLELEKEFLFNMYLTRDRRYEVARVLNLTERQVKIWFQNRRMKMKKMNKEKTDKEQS
# Sequence of MSX2 (Homo sapiens, UniProt P35548 130-214, F161Y) (P35548 130-214 F161Y): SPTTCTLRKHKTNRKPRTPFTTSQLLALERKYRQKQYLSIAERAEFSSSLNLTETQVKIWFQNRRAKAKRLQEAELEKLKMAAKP
# Sequence of HOXD13 (Homo sapiens, UniProt P35453 263-343, T313A) (P35453 263-343 T313A): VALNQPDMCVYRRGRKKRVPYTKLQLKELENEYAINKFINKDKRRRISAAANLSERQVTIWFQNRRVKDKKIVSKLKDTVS
# Sequence of MSX2 (Homo sapiens, UniProt P35548 130-214, R199I) (P35548 130-214 R199I): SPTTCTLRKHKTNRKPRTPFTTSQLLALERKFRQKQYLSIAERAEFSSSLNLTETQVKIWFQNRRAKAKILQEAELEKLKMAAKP
# Sequence of HOXC9 (Homo sapiens, UniProt P31274 178-260) (P31274 178-260): as the sequence (P31274 178-260 R193K) above, with K16R counted along it
# Sequence of MSX2 (Homo sapiens, UniProt P35548 130-214) (P35548 130-214): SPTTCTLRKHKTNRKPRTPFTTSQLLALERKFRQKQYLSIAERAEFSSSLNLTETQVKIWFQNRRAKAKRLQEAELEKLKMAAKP
# Sequence of HOXC9 (Homo sapiens, UniProt P31274 178-260, R222W) (P31274 178-260 R222W): as the sequence (P31274 178-260 R193K) above, with K16R, R45W counted along it
# Sequence of HOXC9 (Homo sapiens, UniProt P31274 178-260, K195R) (P31274 178-260 K195R): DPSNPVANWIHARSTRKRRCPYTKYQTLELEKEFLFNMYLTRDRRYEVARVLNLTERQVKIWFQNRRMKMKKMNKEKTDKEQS
# Sequence of HOXD13 (Homo sapiens, UniProt P35453 263-343, T313R) (P35453 263-343 T313R): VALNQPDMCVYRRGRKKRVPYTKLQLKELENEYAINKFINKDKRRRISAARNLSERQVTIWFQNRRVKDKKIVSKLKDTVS
# Sequence of HOXA2 (Homo sapiens, UniProt O43364 129-215, Y150S) (O43364 129-215 Y150S): as the sequence (O43364 129-215) above, with Y22S counted along it
# Sequence of HOXB6 (Homo sapiens, UniProt P17509 132-218) (P17509 132-218): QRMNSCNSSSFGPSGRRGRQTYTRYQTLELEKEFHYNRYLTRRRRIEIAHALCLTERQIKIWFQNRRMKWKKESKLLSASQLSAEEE
# Sequence of HOXA2 (Homo sapiens, UniProt O43364 129-215, R185T) (O43364 129-215 R185T): as the sequence (O43364 129-215) above, with R57T counted along it
# Sequence of HOXB6 (Homo sapiens, UniProt P17509 132-218, K202E) (P17509 132-218 K202E): as the sequence (P17509 132-218) above, with K71E counted along it
# Sequence of HOXA2 (Homo sapiens, UniProt O43364 129-215, R185K) (O43364 129-215 R185K): as the sequence (O43364 129-215) above, with R57K counted along it
# Sequence of PROP1 (Homo sapiens, UniProt O75360 56-141, R99H) (O75360 56-141 R99H): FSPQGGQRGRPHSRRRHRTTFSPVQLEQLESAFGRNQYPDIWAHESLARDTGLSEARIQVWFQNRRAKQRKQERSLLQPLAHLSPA
# Sequence of HOXB9 (P17482 171-250 R186Q): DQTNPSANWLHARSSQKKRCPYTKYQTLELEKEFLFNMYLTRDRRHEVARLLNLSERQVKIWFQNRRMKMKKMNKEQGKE
# Sequence of ALX1 (Homo sapiens, UniProt Q15699 118-204) (Q15699 118-204): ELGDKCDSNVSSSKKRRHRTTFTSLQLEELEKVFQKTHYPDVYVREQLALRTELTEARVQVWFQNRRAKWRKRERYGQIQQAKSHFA
# Sequence of PROP1 (Homo sapiens, UniProt O75360 56-141) (O75360 56-141): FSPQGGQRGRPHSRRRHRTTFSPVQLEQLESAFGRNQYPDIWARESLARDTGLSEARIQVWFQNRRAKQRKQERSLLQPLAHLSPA
# Sequence of ALX1 (Homo sapiens, UniProt Q15699 118-204, L144V) (Q15699 118-204 L144V): as the sequence (Q15699 118-204) above, with L27V counted along it
# Sequence of PROP1 (Homo sapiens, UniProt O75360 56-141, F88S) (O75360 56-141 F88S): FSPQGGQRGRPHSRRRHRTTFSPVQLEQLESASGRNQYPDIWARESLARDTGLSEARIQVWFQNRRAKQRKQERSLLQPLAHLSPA
# Sequence of ALX1 (Homo sapiens, UniProt Q15699 118-204, L144R) (Q15699 118-204 L144R): as the sequence (Q15699 118-204) above, with L27R counted along it
sequence,measurement,setting,value
ACTAAATA,binding signal,HOXC9 [1],"11.6 upbm affinity estimate (log intensity, higher = more binding, comparable within an allelic series)"
same,binding signal,HOXC9 [2],"11.5 upbm affinity estimate (log intensity, higher = more binding, comparable within an allelic series)"
same,binding signal,HOXC9 [3],"11.6 upbm affinity estimate (log intensity, higher = more binding, comparable within an allelic series)"
AGTAATAA,binding signal,HOXC9 [1],"12.3 upbm affinity estimate (log intensity, higher = more binding, comparable within an allelic series)"
same,binding signal,HOXC9 [2],"12.3 upbm affinity estimate (log intensity, higher = more binding, comparable within an allelic series)"
same,binding signal,MSX2 [4],"11.4 upbm affinity estimate (log intensity, higher = more binding, comparable within an allelic series)"
same,binding signal,HOXC9 [3],"12.3 upbm affinity estimate (log intensity, higher = more binding, comparable within an allelic series)"
same,binding signal,MSX2 [5],"12.5 upbm affinity estimate (log intensity, higher = more binding, comparable within an allelic series)"
same,binding signal,HOXC9 [6],"10.9 upbm affinity estimate (log intensity, higher = more binding, comparable within an allelic series)"
same,binding signal,MSX2 [7],"12.3 upbm affinity estimate (log intensity, higher = more binding, comparable within an allelic series)"
TCGGGCCA,binding signal,HOXC9 [1],"9.7 upbm affinity estimate (log intensity, higher = more binding, comparable within an allelic series)"
same,binding signal,HOXC9 [2],"9.78 upbm affinity estimate (log intensity, higher = more binding, comparable within an allelic series)"
same,binding signal,MSX2 [4],"9.6 upbm affinity estimate (log intensity, higher = more binding, comparable within an allelic series)"
same,binding signal,HOXD13 [8],"9.55 upbm affinity estimate (log intensity, higher = more binding, comparable within an allelic series)"
same,binding signal,HOXC9 [3],"9.72 upbm affinity estimate (log intensity, higher = more binding, comparable within an allelic series)"
same,binding signal,HOXD13 [9],"9.44 upbm affinity estimate (log intensity, higher = more binding, comparable within an allelic series)"
same,binding signal,MSX2 [5],"9.63 upbm affinity estimate (log intensity, higher = more binding, comparable within an allelic series)"
same,binding signal,HOXD13 [10],"9.66 upbm affinity estimate (log intensity, higher = more binding, comparable within an allelic series)"
same,binding signal,HOXC9 [6],"9.7 upbm affinity estimate (log intensity, higher = more binding, comparable within an allelic series)"
same,binding signal,MSX2 [7],"9.51 upbm affinity estimate (log intensity, higher = more binding, comparable within an allelic series)"
ATTTAATA,binding signal,HOXC9 [1],"12.4 upbm affinity estimate (log intensity, higher = more binding, comparable within an allelic series)"
same,binding signal,HOXC9 [2],"12.5 upbm affinity estimate (log intensity, higher = more binding, comparable within an allelic series)"
same,binding signal,HOXD13 [8],"10.9 upbm affinity estimate (log intensity, higher = more binding, comparable within an allelic series)"
same,binding signal,HOXC9 [3],"12.4 upbm affinity estimate (log intensity, higher = more binding, comparable within an allelic series)"
same,binding signal,HOXD13 [9],"11.9 upbm affinity estimate (log intensity, higher = more binding, comparable within an allelic series)"
same,binding signal,HOXD13 [10],"11.8 upbm affinity estimate (log intensity, higher = more binding, comparable within an allelic series)"
same,binding signal,HOXB9,"11.4 upbm affinity estimate (log intensity, higher = more binding, comparable within an allelic series)"
same,binding signal,HOXC9 [6],"11.1 upbm affinity estimate (log intensity, higher = more binding, comparable within an allelic series)"
CCCCCCAC,binding signal,HOXC9 [1],"9.36 upbm affinity estimate (log intensity, higher = more binding, comparable within an allelic series)"
same,binding signal,HOXB6 [11],"8.84 upbm affinity estimate (log intensity, higher = more binding, comparable within an allelic series)"
same,binding signal,HOXC9 [2],"9.41 upbm affinity estimate (log intensity, higher = more binding, comparable within an allelic series)"
same,binding signal,HOXD13 [8],"9.08 upbm affinity estimate (log intensity, higher = more binding, comparable within an allelic series)"
same,binding signal,HOXC9 [3],"9.4 upbm affinity estimate (log intensity, higher = more binding, comparable within an allelic series)"
same,binding signal,HOXD13 [9],"9.3 upbm affinity estimate (log intensity, higher = more binding, comparable within an allelic series)"
same,binding signal,HOXD13 [10],"9.15 upbm affinity estimate (log intensity, higher = more binding, comparable within an allelic series)"
same,binding signal,HOXC9 [6],"9.29 upbm affinity estimate (log intensity, higher = more binding, comparable within an allelic series)"
same,binding signal,HOXB6 [12],"8.7 upbm affinity estimate (log intensity, higher = more binding, comparable within an allelic series)"
CCCAGGTC,binding signal,HOXC9 [1],"9.66 upbm affinity estimate (log intensity, higher = more binding, comparable within an allelic series)"
same,binding signal,HOXC9 [2],"9.74 upbm affinity estimate (log intensity, higher = more binding, comparable within an allelic series)"
same,binding signal,ALX1 [13],"6.5 upbm affinity estimate (log intensity, higher = more binding, comparable within an allelic series)"
same,binding signal,HOXC9 [3],"9.58 upbm affinity estimate (log intensity, higher = more binding, comparable within an allelic series)"
same,binding signal,ALX1 [14],"6.45 upbm affinity estimate (log intensity, higher = more binding, comparable within an allelic series)"
same,binding signal,HOXC9 [6],"9.65 upbm affinity estimate (log intensity, higher = more binding, comparable within an allelic series)"
same,binding signal,ALX1 [15],"6.46 upbm affinity estimate (log intensity, higher = more binding, comparable within an allelic series)"
CGGGCCAG,binding signal,HOXC9 [1],"9.64 upbm affinity estimate (log intensity, higher = more binding, comparable within an allelic series)"
same,binding signal,HOXC9 [2],"9.85 upbm affinity estimate (log intensity, higher = more binding, comparable within an allelic series)"
same,binding signal,MSX2 [4],"9.53 upbm affinity estimate (log intensity, higher = more binding, comparable within an allelic series)"
same,binding signal,HOXC9 [3],"9.73 upbm affinity estimate (log intensity, higher = more binding, comparable within an allelic series)"
same,binding signal,MSX2 [5],"9.56 upbm affinity estimate (log intensity, higher = more binding, comparable within an allelic series)"
same,binding signal,HOXC9 [6],"9.77 upbm affinity estimate (log intensity, higher = more binding, comparable within an allelic series)"
same,binding signal,MSX2 [7],"9.66 upbm affinity estimate (log intensity, higher = more binding, comparable within an allelic series)"
AGTATAAC,binding signal,HOXC9 [1],"11 upbm affinity estimate (log intensity, higher = more binding, comparable within an allelic series)"
same,binding signal,HOXC9 [2],"11 upbm affinity estimate (log intensity, higher = more binding, comparable within an allelic series)"
same,binding signal,HOXC9 [3],"11 upbm affinity estimate (log intensity, higher = more binding, comparable within an allelic series)"
GAGGGTCC,binding signal,HOXC9 [1],"9.32 upbm affinity estimate (log intensity, higher = more binding, comparable within an allelic series)"
same,binding signal,HOXB6 [11],"8.91 upbm affinity estimate (log intensity, higher = more binding, comparable within an allelic series)"
same,binding signal,HOXC9 [2],"9.31 upbm affinity estimate (log intensity, higher = more binding, comparable within an allelic series)"
same,binding signal,HOXC9 [3],"9.32 upbm affinity estimate (log intensity, higher = more binding, comparable within an allelic series)"
same,binding signal,HOXC9 [6],"9.63 upbm affinity estimate (log intensity, higher = more binding, comparable within an allelic series)"
same,binding signal,HOXB6 [12],"8.74 upbm affinity estimate (log intensity, higher = more binding, comparable within an allelic series)"
ACGATAAA,binding signal,HOXC9 [1],"11.7 upbm affinity estimate (log intensity, higher = more binding, comparable within an allelic series)"
same,binding signal,HOXC9 [2],"11.8 upbm affinity estimate (log intensity, higher = more binding, comparable within an allelic series)"
same,binding signal,HOXD13 [8],"10.1 upbm affinity estimate (log intensity, higher = more binding, comparable within an allelic series)"
same,binding signal,HOXC9 [3],"11.8 upbm affinity estimate (log intensity, higher = more binding, comparable within an allelic series)"
same,binding signal,HOXD13 [9],"10.8 upbm affinity estimate (log intensity, higher = more binding, comparable within an allelic series)"
CGGAGCCC,binding signal,HOXC9 [1],"9.46 upbm affinity estimate (log intensity, higher = more binding, comparable within an allelic series)"
same,binding signal,HOXA2 [16],"7.2 upbm affinity estimate (log intensity, higher = more binding, comparable within an allelic series)"
same,binding signal,HOXC9 [2],"9.37 upbm affinity estimate (log intensity, higher = more binding, comparable within an allelic series)"
same,binding signal,HOXC9 [3],"9.44 upbm affinity estimate (log intensity, higher = more binding, comparable within an allelic series)"
same,binding signal,HOXA2 [17],"10.2 upbm affinity estimate (log intensity, higher = more binding, comparable within an allelic series)"
same,binding signal,PROP1 [18],"6.65 upbm affinity estimate (log intensity, higher = more binding, comparable within an allelic series)"
same,binding signal,PROP1 [19],"6.77 upbm affinity estimate (log intensity, higher = more binding, comparable within an allelic series)"
same,binding signal,HOXC9 [6],"9.51 upbm affinity estimate (log intensity, higher = more binding, comparable within an allelic series)"
same,binding signal,PROP1 [20],"6.36 upbm affinity estimate (log intensity, higher = more binding, comparable within an allelic series)"
same,binding signal,HOXA2 [21],"10.1 upbm affinity estimate (log intensity, higher = more binding, comparable within an allelic series)"
same,binding signal,HOXA2 [22],"7.02 upbm affinity estimate (log intensity, higher = more binding, comparable within an allelic series)"
ATTTAACA,binding signal,HOXC9 [1],"11.6 upbm affinity estimate (log intensity, higher = more binding, comparable within an allelic series)"
same,binding signal,HOXC9 [2],"11.6 upbm affinity estimate (log intensity, higher = more binding, comparable within an allelic series)"
same,binding signal,HOXC9 [3],"11.6 upbm affinity estimate (log intensity, higher = more binding, comparable within an allelic series)"
GAGATAAA,binding signal,HOXC9 [1],"11.1 upbm affinity estimate (log intensity, higher = more binding, comparable within an allelic series)"
same,binding signal,HOXC9 [2],"11.1 upbm affinity estimate (log intensity, higher = more binding, comparable within an allelic series)"
same,binding signal,HOXC9 [3],"11.1 upbm affinity estimate (log intensity, higher = more binding, comparable within an allelic series)"
AGGGGCTC,binding signal,HOXC9 [1],"9.39 upbm affinity estimate (log intensity, higher = more binding, comparable within an allelic series)"
same,binding signal,HOXC9 [2],"9.62 upbm affinity estimate (log intensity, higher = more binding, comparable within an allelic series)"
same,binding signal,HOXD13 [8],"9.61 upbm affinity estimate (log intensity, higher = more binding, comparable within an allelic series)"
same,binding signal,HOXC9 [3],"9.46 upbm affinity estimate (log intensity, higher = more binding, comparable within an allelic series)"
same,binding signal,HOXD13 [9],"9.68 upbm affinity estimate (log intensity, higher = more binding, comparable within an allelic series)"
same,binding signal,HOXD13 [10],"9.7 upbm affinity estimate (log intensity, higher = more binding, comparable within an allelic series)"
same,binding signal,HOXC9 [6],"9.6 upbm affinity estimate (log intensity, higher = more binding, comparable within an allelic series)"
CCTGCCGC,binding signal,HOXC9 [1],"9.4 upbm affinity estimate (log intensity, higher = more binding, comparable within an allelic series)"
same,binding signal,HOXA2 [16],"6.91 upbm affinity estimate (log intensity, higher = more binding, comparable within an allelic series)"
same,binding signal,HOXC9 [2],"9.49 upbm affinity estimate (log intensity, higher = more binding, comparable within an allelic series)"
same,binding signal,HOXC9 [3],"9.31 upbm affinity estimate (log intensity, higher = more binding, comparable within an allelic series)"
same,binding signal,HOXA2 [17],"9.96 upbm affinity estimate (log intensity, higher = more binding, comparable within an allelic series)"
same,binding signal,HOXC9 [6],"9.67 upbm affinity estimate (log intensity, higher = more binding, comparable within an allelic series)"
same,binding signal,HOXA2 [21],"10.4 upbm affinity estimate (log intensity, higher = more binding, comparable within an allelic series)"
same,binding signal,HOXA2 [22],"7.06 upbm affinity estimate (log intensity, higher = more binding, comparable within an allelic series)"
